Screens as filed in PubChem BioAssay.
In the library only some 1.6% were active in any assay of this set; here they are far more common.
KCNQ2 pot: KCNQ2 (rat) channel potentiation | O88943 | CHO-K1 KCNQ2, FluxOR thallium flux fluorescence; active compounds read high | B-score at 10 µM | 0.54% of 310,000 active;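 active means fluorescence ratio B-score at least 3 SD of library B-scores, with initial fluorescence B-score within 3 of them, cut at about 5.3 in these data; same plate scores as AID 2156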;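 further: B-score of peak minus minimum over baseline fluorescence ratio after K+ and Tl+ stimulus; positive B-score means potentiation of KCNQ2 with more thallium influx and brighter signal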
Target sequence (O88943 whole entry, looked up): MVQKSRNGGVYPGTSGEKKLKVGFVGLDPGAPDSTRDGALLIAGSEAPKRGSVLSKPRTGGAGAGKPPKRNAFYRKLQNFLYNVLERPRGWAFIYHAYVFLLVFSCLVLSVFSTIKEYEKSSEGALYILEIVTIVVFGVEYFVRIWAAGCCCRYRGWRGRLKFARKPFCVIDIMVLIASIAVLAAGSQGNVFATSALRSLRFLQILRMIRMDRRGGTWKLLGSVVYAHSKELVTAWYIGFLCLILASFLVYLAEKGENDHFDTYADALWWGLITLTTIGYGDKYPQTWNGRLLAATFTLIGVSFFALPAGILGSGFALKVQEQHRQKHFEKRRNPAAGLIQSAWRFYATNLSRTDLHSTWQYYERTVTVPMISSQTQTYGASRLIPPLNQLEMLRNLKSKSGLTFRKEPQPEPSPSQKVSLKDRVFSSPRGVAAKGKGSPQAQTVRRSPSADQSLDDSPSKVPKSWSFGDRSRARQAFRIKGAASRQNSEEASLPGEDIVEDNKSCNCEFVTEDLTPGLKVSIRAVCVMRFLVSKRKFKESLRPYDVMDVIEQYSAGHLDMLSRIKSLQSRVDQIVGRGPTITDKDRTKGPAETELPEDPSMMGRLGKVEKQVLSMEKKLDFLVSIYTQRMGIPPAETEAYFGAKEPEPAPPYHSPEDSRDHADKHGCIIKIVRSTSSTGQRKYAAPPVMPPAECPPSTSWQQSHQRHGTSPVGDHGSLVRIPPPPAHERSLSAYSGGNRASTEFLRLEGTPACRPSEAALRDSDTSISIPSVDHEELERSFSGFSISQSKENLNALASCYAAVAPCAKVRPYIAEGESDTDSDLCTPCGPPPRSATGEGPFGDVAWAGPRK
KCNQ2 block: inhibitors of rat KCNQ2 potassium channel | CHO-K1 KCNQ2, FluxOR thallium flux, 20 min; active compounds read low | B-score at 10 µM | 1.1% of 310,000 active | AID 2156;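 active means fluorescence ratio B-score at most minus 3 library SDs, with starting brightness B-score within 2 library SDs, cut at about -5.5 in these data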
Large screens that a line does not name were inactive.

COc1ccc(-c2csc(N(Cc3ccco3)C(=O)c3cccs3)n2)cc1	KCNQ2 block -6
C=CCc1cc(Cl)ccc1OCCOCCN(C)C	none (no result: KCNQ2 pot)
CCc1nc2ccc(Cc3ccc4nc(CC)[nH]c4c3)cc2[nH]1	none (no result: KCNQ2 pot)
COc1cccc(C(=O)NC(C)c2ccc(-c3ccccc3)cc2)c1OC (configuration not stated)	KCNQ2 block -6
CC1CCN(C(=O)c2ccccc2SCC(=O)NCC2CCCCC2)CC1	KCNQ2 block -6.01
CC(=O)N1Cc2cc([N+](=O)[O-])ccc2Oc2ccccc21	none
CCCN(CCC)S(=O)(=O)c1cc2c3c(c1)CCN3C(=O)CC2	none (no result: KCNQ2 pot)
CCOC(=O)N(NC(=O)C(O)(C(C)C)C(C)C)c1ccccc1	none (no result: KCNQ2 pot)
Cn1c(CNc2ccc(Cl)cc2)nc2ccccc21	none (no result: KCNQ2 pot)
CCOC(=O)[C@@H]1[C@H]2COc3cc(OC)ccc3[C@@H]2N2C(=O)N(c3ccc(Cl)cc3)C(=O)[C@@]12C	none
Cc1nc2c(c(=O)n1CCC1=CCCCC1)c1nc3ccccc3nc1n2/N=C/c1ccco1	KCNQ2 block -7.7
COc1cc(OC)cc(OC(=O)c2ccc3c(=O)n4c(nc3c2)CCC4)c1	none (no result: KCNQ2 pot)
Cc1cc(OCC(=O)N2CCc3ccccc3C2)c(C)cc1Br	KCNQ2 block -6.11
O=C1c2ccccc2C(=O)C12OC(c1ccccc1)C1(C(=O)c3ccccc3C1=O)C2c1ccc([N+](=O)[O-])cc1 (configuration not stated)	KCNQ2 block -7.9
COc1ccc([C@@H]2COc3c(ccc4c3C=CC(C)(C)O4)C2)c(OC)c1	KCNQ2 block -6.29
Cc1cc(=O)n2nc(N3CCCC(C(=O)NCc4ccccc4Cl)C3)sc2n1 (configuration not stated)	none (no result: KCNQ2 pot)
CC(OC(=O)CCC(=O)N1CCN(S(=O)(=O)c2ccc3ccccc3c2)CC1)C(=O)NC(N)=O (configuration not stated)	none (no result: KCNQ2 pot)
Cc1cccc2cc(C(c3nnnn3Cc3ccccc3)N3CCN(c4ccccc4)CC3)c(=O)[nH]c12 (configuration not stated)	KCNQ2 block -9
CCN1CCN(C(=O)CCc2nnc(CCc3ccccc3OC)o2)[C@@H](C)C1=O	none
Cc1ccc(Cl)cc1NC(=O)CCS(=O)(=O)c1cccc2nonc12	none (no result: KCNQ2 pot)
O=C(C#Cc1ccccc1)c1ccco1	none (no result: KCNQ2 pot)
Cc1ccc(S(=O)(=O)N2CCCC2C(=O)NCc2ccccc2Cl)cc1 (configuration not stated)	KCNQ2 block -6.6
CCOC(=O)CN1C(=O)NC(C)(c2ccc(OC(F)F)cc2)C1=O (configuration not stated)	none (no result: KCNQ2 pot)
Cc1ccc(/C=C/C(=O)c2ccccc(=O)c2O)c(C)c1	KCNQ2 pot 5.9
CSCCC(NC(=O)c1ccccc1Cl)C(=O)N(C)CC(=O)Nc1ccc(N2CCOCC2)cc1 (configuration not stated)	none (no result: KCNQ2 pot)
Cn1c(SCC(=O)Nc2nccs2)nnc1-c1ccco1	none (no result: KCNQ2 pot)
CCC(C)(C)NC(=O)C(c1ccc(C)cc1)N(CC1CCCO1)C(=O)CNC(=O)c1cccs1 (configuration not stated)	KCNQ2 block -5.81
COc1ccc(OC)c(C(C(=O)NC2CCCCC2)N(C(=O)c2snc(C(N)=O)c2N)c2ccccc2OC)c1 (configuration not stated)	none (no result: KCNQ2 pot)
CCOC(=O)CSc1nnc(CNc2cccc(Cl)c2)n1-c1ccccc1	KCNQ2 block -6.39
COc1ccccc1OCC(=O)Nc1ccccc1C(=O)N1CCCCC1	none (no result: KCNQ2 pot)
O=C(CCc1ccccc1)N/N=C/c1cccc([N+](=O)[O-])c1	none
CCCCc1nnc(NC(=O)C2CC(=O)N(Cc3ccccc3)C2)s1 (configuration not stated)	none
CCOC(=O)N(NC(=O)C(O)(c1ccccc1)c1ccccc1)c1ccccc1	KCNQ2 block -6.1
COC(CNC(=O)CCc1c(C)nc2c(c(C)nn2-c2ccc(C)cc2)c1C)OC	none
Cc1ccccc1OCC(=O)N/N=C/c1ccc(N2CCOCC2)o1	none
CC(C)c1c(C(=O)N/N=C2\CCc3ccccc32)nnn1-c1nonc1N	none
O=[N+]([O-])c1cccc(NC(=S)N2CCc3ccccc32)c1	none
Cc1ccc2nc(CCc3nc4ccc(C)cc4[nH]3)[nH]c2c1	none (no result: KCNQ2 pot)
C=CCN(c1ccccc1Cl)S(=O)(=O)c1cccc(C(=O)OCC(=O)N(C)C2CCS(=O)(=O)C2)c1 (configuration not stated)	none
O=C(O)c1[nH]c2ccccc2c1CC(=O)N1CCN(c2ccccc2)CC1	none (no result: KCNQ2 pot)
O=C(NNC(=S)Nc1ccccc1)c1cc(-c2cccnc2)nc2ccccc12	KCNQ2 block -6.1
O=C(CSc1nnc(COc2cccc3ccccc23)o1)N1c2ccccc2CCc2ccccc21	KCNQ2 block -8.4
Cc1cc(NC(=O)c2cc(-c3ccc(C)s3)nc3ccccc23)no1	none (no result: KCNQ2 pot)
Cc1nn(CC(=O)NCC(C)c2ccccc2)c(=O)c2cc(-c3ccccc3)nn12 (configuration not stated)	none (no result: KCNQ2 pot)
O=C(O)c1cc2nccc(-c3ccc(F)cc3)n2n1	none
COc1ccc(-c2n(Cc3ccccc3)c3ccccc3[n+]2Cc2ccccc2)cc1	KCNQ2 block -6
CCN(CC(=O)Nc1ccccc1Br)C1CCCCC1	none (no result: KCNQ2 pot)
Cc1ccc(C)c(-c2cc(C(=O)Nc3cccc(C(=O)O)c3)c3ccccc3n2)c1	none (no result: KCNQ2 pot)
Cc1ccc(C(c2nnnn2C2CCCC2)N2CCN(c3nc4ccccc4s3)CC2)cc1 (configuration not stated)	KCNQ2 block -6.38
CCCn1c(SCC#N)nc2c(c1=O)C1(CCCC1)Cc1ccccc1-2	KCNQ2 block -6.39
CSc1cccc(NC(=O)N2CCN(C)CC2)c1	none
O=C(CN1CCN(Cc2ccccc2F)CC1)Nc1ccccc1Cl	none (no result: KCNQ2 pot)
CC(C)(C)OC(=O)N1CCC(c2cc(=O)n3[nH]cc(C(=O)Nc4ccc(F)c(Cl)c4)c3n2)CC1	none
COc1ccccc1N1CCN(c2nc(C)cc(C)c2C#N)CC1	KCNQ2 block -5.9
Cc1cc(C)nc(N/N=C/c2cc(Br)ccc2O)n1	none (no result: KCNQ2 pot)
CC(=O)Nc1ccc2nc3c(=O)n(C)c(=O)n(C)c3nc2c1	none (no result: KCNQ2 pot)
Cc1ccc2c(cnn2C(=O)CCC(=O)N2CCCCC2)c1	none
O=C(c1sc2ccccc2c1Cl)N1CCN(c2ccc(F)cc2)CC1	KCNQ2 block -6.6
CCOC(=O)c1c(N)sc(C(N)=O)c1C	none (no result: KCNQ2 pot)
CCOC(=O)C(Cc1ccccc1)(Cc1ccccc1)C(C)=O	KCNQ2 block -6.4
Brc1ccc(-c2noc(COc3ccc4c(c3)CCC4)n2)o1	none (no result: KCNQ2 pot)
CN(C(=O)CC(=O)Nc1ccc(Cl)c(Cl)c1)c1ccccc1	none
O=C(O)CC1(CC(=O)N2CCOCC2)CCCC1	none (no result: KCNQ2 pot)
Cc1ccc(S(=O)(=O)N(CC(=O)Nc2ccccc2-c2ccccc2)c2ccc(C)cc2C)cc1	KCNQ2 block -6
CC(C)(C)C(=O)c1no[n+]([O-])c1/C(=N/O)C(C)(C)C	KCNQ2 block -6.97
COc1ccc(-c2cc(=O)c3cc(OC)ccc3o2)cc1	none
COc1cc(NC(=O)Cn2c([N+](=O)[O-])cnc2C)c(OC)cc1Cl	none (no result: KCNQ2 pot)
c1ccc2c(c1)Sc1ccccc1-n1cnnc1-2	none (no result: KCNQ2 pot)
Cc1ccccc1C(=O)N(C)Cc1ccccc1	none (no result: KCNQ2 pot)
Cc1ccc(S(=O)(=O)N2CCCC2C(=O)Nc2nc3ccccc3s2)cc1 (configuration not stated)	none (no result: KCNQ2 pot)
O=C(NCc1ccco1)C1(c2ccc(Br)cc2)CCCC1	none (no result: KCNQ2 pot)
O=C(NC1CCCC1)c1ccc2c(c1)N(Cc1ccc(F)cc1)CCS2	KCNQ2 block -6.4
